PubChem BioAssay AID1159580 (chemical genetic matrix, 2015)
Hit rate of the full screen: of about 5,500 compounds, about 2,000 (36%) were called active. Not shown: some 18% with an inconclusive outcome. No stated cut-off is given here; in the data, active means normalized growth mostly below about 0.91 (no sharp cut-off); inconclusive means no clear call, values can overlap the other calls; inactive means mostly above about 0.92. Some of the results follow.

Assay: chemical genetic growth profiling, strain panel (AID 1159580);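 further: tested at 20 µM; growth read once vehicle control cultures reached saturation at 30 °C; 1 = growth at the plate median or of vehicle wells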
Conditions: growth OD

Measured: normalized growth

C[C@@H]1O[C@@H](O[C@H]2C[C@@H](O)[C@]3(CO)C4C(CC[C@]3(O)C2)[C@@]2(O)CC[C@H](C3=CC(=O)OC3)[C@@]2(C)C[C@H]4O)[C@H](O)[C@H](O)[C@H]1O (some centres not stated)
inactive: S. cerevisiae deletion strains, locus YKL009W, strain mrt4, stronger effect = lower value 0.991 | S. cerevisiae deletion strains, locus YKL068W, stronger effect = lower value 0.998 | S. cerevisiae deletion strains, locus YKL085W, strain MDH1 (second series), stronger effect = lower value 0.993 | S. cerevisiae deletion strains, locus YKL085W, strain MDH1, stronger effect = lower value 0.993 | S. cerevisiae deletion strains, locus YKL160W, strain elf1, stronger effect = lower value 0.993 | S. cerevisiae deletion strains, locus YKR001C, strain vps1, stronger effect = lower value 1.01 | S. cerevisiae deletion strains, locus YKR026C, strain gcn3, stronger effect = lower value 1.02 | S. cerevisiae deletion strains, locus YKR091W, strain srl3, stronger effect = lower value 1.01 | S. cerevisiae deletion strains, locus YLL001W, strain dnm1, stronger effect = lower value 1.03 | S. cerevisiae deletion strains, locus YLL026W, stronger effect = lower value 1.03 | S. cerevisiae deletion strains, locus YLL041C, strain sdh2, stronger effect = lower value 1.01 | S. cerevisiae deletion strains, locus YLR027C, strain aat2, stronger effect = lower value 1.01 | S. cerevisiae deletion strains, locus YLR039C, strain RIC1, stronger effect = lower value 1.09 | S. cerevisiae deletion strains, locus YLR058C, strain SHM2, stronger effect = lower value 1.02 | S. cerevisiae deletion strains, locus YLR102C, strain apc9, stronger effect = lower value 0.997 | S. cerevisiae deletion strains, locus YLR113W, strain HOG1, stronger effect = lower value 1.01 | S. cerevisiae deletion strains, locus YLR221C, strain rsa3, stronger effect = lower value 1.02 | S. cerevisiae deletion strains, locus YLR258W, strain gsy2, stronger effect = lower value 1.02 | S. cerevisiae deletion strains, locus YLR262C, strain YPT6 (second series), stronger effect = lower value 1.02 | S. cerevisiae deletion strains, locus YLR262C, strain YPT6, stronger effect = lower value 1.09 | S. cerevisiae deletion strains, locus YLR268W, strain sec22, stronger effect = lower value 0.98 | S. cerevisiae deletion strains, locus YLR320W, strain mms22, stronger effect = lower value 1.03 | S. cerevisiae deletion strains, locus YLR330W, strain CHS5, stronger effect = lower value 1.01 | S. cerevisiae deletion strains, locus YLR342W, strain FKS1 (second series), stronger effect = lower value 1.04 | S. cerevisiae deletion strains, locus YLR342W, strain FKS1, stronger effect = lower value 1.02 | S. cerevisiae deletion strains, locus YLR357W, strain rsc2, stronger effect = lower value 1.01 | S. cerevisiae deletion strains, locus YLR370C, strain arc18, stronger effect = lower value 1.05 | S. cerevisiae deletion strains, locus YLR371W, strain rom2, stronger effect = lower value 0.989 | S. cerevisiae deletion strains, locus YLR384C, strain iki3, stronger effect = lower value 1.02 | S. cerevisiae deletion strains, locus YLR418C, strain cdc73, stronger effect = lower value 0.971 | S. cerevisiae deletion strains, locus YML016C, strain PPZ1, stronger effect = lower value 1.02 | S. cerevisiae deletion strains, locus YML032C, strain rad52, stronger effect = lower value 0.997 | S. cerevisiae deletion strains, locus YML120C, strain ndi1, stronger effect = lower value 1.04 | S. cerevisiae deletion strains, locus YML124C, strain tub3, stronger effect = lower value 0.987 | S. cerevisiae deletion strains, locus YMR058W, strain fet3, stronger effect = lower value 1.02 | S. cerevisiae deletion strains, locus YMR078C, strain ctf18, stronger effect = lower value 0.981 | S. cerevisiae deletion strains, locus YMR125W, strain sto1, stronger effect = lower value 1.02 | S. cerevisiae deletion strains, locus YMR129W, stronger effect = lower value 1.02 | S. cerevisiae deletion strains, locus YMR205C, strain PFK2, stronger effect = lower value 0.995 | S. cerevisiae deletion strains, locus YMR223W, strain ubp8, stronger effect = lower value 0.998 | S. cerevisiae deletion strains, locus YMR231W, strain pep5, stronger effect = lower value 1.02 | S. cerevisiae deletion strains, locus YMR263W, strain SAP30, stronger effect = lower value 1.01 | S. cerevisiae deletion strains, locus YMR307W, strain GAS1, stronger effect = lower value 1.17 | S. cerevisiae deletion strains, locus YNL067W, strain RPL9B, stronger effect = lower value 1.01 | S. cerevisiae deletion strains, locus YNL071W, strain lat1, stronger effect = lower value 1.03 | S. cerevisiae deletion strains, locus YNL183C, strain NPR1, stronger effect = lower value 0.963 | S. cerevisiae deletion strains, locus YNL209W, strain ssb2, stronger effect = lower value 1.02 | S. cerevisiae deletion strains, locus YNL233W, strain BNI4, stronger effect = lower value 1.03 | S. cerevisiae deletion strains, locus YNL248C, strain rpa49, stronger effect = lower value 0.985 | S. cerevisiae deletion strains, locus YNL250W, strain rad50, stronger effect = lower value 1.02 | S. cerevisiae deletion strains, locus YNL271C, strain bni1, stronger effect = lower value 0.985 | S. cerevisiae deletion strains, locus YNL298W, strain CLA4, stronger effect = lower value 0.996 | S. cerevisiae deletion strains, locus YNL307C, strain MCK1, stronger effect = lower value 0.999 | S. cerevisiae deletion strains, locus YNL322C, strain KRE1 (second series), stronger effect = lower value 1.01 | S. cerevisiae deletion strains, locus YNL322C, strain KRE1, stronger effect = lower value 1.02 | S. cerevisiae deletion strains, locus YNR049C, strain mso1, stronger effect = lower value 1.03 | S. cerevisiae deletion strains, locus YNR052C, strain pop2, stronger effect = lower value 0.981 | S. cerevisiae deletion strains, locus YOL006C, strain TOP1, stronger effect = lower value 1.03 | S. cerevisiae deletion strains, locus YOL012C, strain htz1 0.899 | S. cerevisiae deletion strains, locus YOL147C, strain pex11, stronger effect = lower value 0.997 | S. cerevisiae deletion strains, locus YOR001W, strain rrp6, stronger effect = lower value 1.05 | S. cerevisiae deletion strains, locus YOR061W, strain CKA2, stronger effect = lower value 1.02 | S. cerevisiae deletion strains, locus YOR069W, strain VPS5, stronger effect = lower value 1.02 | S. cerevisiae deletion strains, locus YOR070C, strain gyp1, stronger effect = lower value 1.03 | S. cerevisiae deletion strains, locus YOR080W, strain dia2, stronger effect = lower value 1.03 | S. cerevisiae deletion strains, locus YOR083W, strain WHI5, stronger effect = lower value 0.985 | S. cerevisiae deletion strains, locus YOR106W, strain vam3, stronger effect = lower value 1.01 | S. cerevisiae deletion strains, locus YOR136W, strain idh2, stronger effect = lower value 0.987 | S. cerevisiae deletion strains, locus YOR144C, strain elg1, stronger effect = lower value 0.983 | S. cerevisiae deletion strains, locus YOR184W, strain ser1, stronger effect = lower value 1.01 | S. cerevisiae deletion strains, locus YOR231W, strain MKK1, stronger effect = lower value 1.02 | S. cerevisiae deletion strains, locus YOR265W, strain rbl2, stronger effect = lower value 1.01 | S. cerevisiae deletion strains, locus YOR270C, strain vph1, stronger effect = lower value 1.05 | S. cerevisiae deletion strains, locus YOR290C, strain snf2, stronger effect = lower value 1.04 | S. cerevisiae deletion strains, locus YOR316C, strain cot1, stronger effect = lower value 0.989 | S. cerevisiae deletion strains, locus YPL051W, strain arl3, stronger effect = lower value 1.01 | S. cerevisiae deletion strains, locus YPL078C, strain atp4, stronger effect = lower value 1.02 | S. cerevisiae deletion strains, locus YPL106C, strain sse1, stronger effect = lower value 1.03 | S. cerevisiae deletion strains, locus YPL240C, strain hsp82, stronger effect = lower value 1.03 | S. cerevisiae deletion strains, locus YPL241C, strain CIN2, stronger effect = lower value 1.01 | S. cerevisiae deletion strains, locus YPL256C, strain CLN2, stronger effect = lower value 1.03 | S. cerevisiae deletion strains, locus YPR119W, strain clb2, stronger effect = lower value 0.986 | S. cerevisiae deletion strains, locus YPR141C, strain kar3, stronger effect = lower value 0.989 | S. cerevisiae deletion strains, locus YPR163C, strain tif3, stronger effect = lower value 0.988 | S. cerevisiae deletion strains, locus YPR167C, strain met16, stronger effect = lower value 0.99 | S. cerevisiae deletion strains, strain wtn01, stronger effect = lower value 0.976 | S. cerevisiae strains, strain wild type, stronger effect = lower value 1.02
